Hit rate of the full screen: of about 190,000 compounds, about 810 (0.43%) were called active. No stated cut-off is given here; in the data, active means inhibition above about 50%; inactive means the rest. For the sample, actives were picked, then their nearest neighbours and some compounds at random.
These compounds were tested against Mannose-6-phosphate isomerase (Homo sapiens) (UniProt P34949) (assay: MPI enzyme activity inhibition – biochemical, fluorescence intensity, coupled assay, primary screen (AID 1209;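 further: plate controls were DMSO vehicle for no effect and wells lacking substrate for full effect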)). Details: purified PMI enzyme, at 20 µM, active compounds read high.
Sequence of Mannose-6-phosphate isomerase (Homo sapiens) (P34949 whole entry, looked up): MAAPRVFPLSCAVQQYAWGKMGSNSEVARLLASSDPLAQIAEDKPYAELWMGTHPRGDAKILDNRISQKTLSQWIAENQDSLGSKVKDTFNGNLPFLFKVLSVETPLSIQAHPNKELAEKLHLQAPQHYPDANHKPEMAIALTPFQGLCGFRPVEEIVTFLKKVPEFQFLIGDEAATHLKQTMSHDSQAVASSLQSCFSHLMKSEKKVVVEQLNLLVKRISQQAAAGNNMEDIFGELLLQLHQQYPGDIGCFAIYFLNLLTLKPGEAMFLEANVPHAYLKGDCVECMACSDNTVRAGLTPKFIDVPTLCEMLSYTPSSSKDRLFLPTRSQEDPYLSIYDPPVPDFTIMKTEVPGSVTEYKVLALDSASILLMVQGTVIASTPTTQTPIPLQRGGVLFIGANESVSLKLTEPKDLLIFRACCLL
`Cc1ccccc1C(=O)NC(Oc1ccccc1)C(Cl)(Cl)Cl` (centres undefined) was tested, and the inhibition was 6.5% (inactive).
In the case of `CCn1nc(-c2cccs2)nc2c(=O)n(C)c(=O)nc1-2`, the inhibition was 6.3% (inactive).
For `Cn1ncnc2c(=O)n(C)c(=O)nc1-2`, the inhibition was 74.8% (active).
For `Cn1ccnc1P(=S)(c1nccn1C)c1nccn1C`, the inhibition was -5% (inactive).
For `CCn1nc(-c2ccccc2)nc2c(=O)n(C)c(=O)nc1-2`, the inhibition was -4.4% (inactive).
For `O=C(C1CC(c2ccc(F)cc2)=NO1)N1CCC2(CC1)OCCO2` (centres undefined), the inhibition was -5.3% (inactive).
In the case of `O=c1[nH]c(=O)n(-c2cccc(Cl)c2)c(O)c1C=NCCCN1CCOCC1`, the inhibition was 4.5% (inactive).
`COc1ccc(C(CC(=O)N2CCC3(CC2)OCCO3)NS(=O)(=O)c2ccc(OC)cc2)cc1` (centres undefined) was tested, and the inhibition was 4.9% (inactive).
In the case of `CCCCC(=O)N/N=C/c1c(O)n(C2CC2)c(=S)[nH]c1=O`, the inhibition was 20.6% (inactive).
For `Cc1c(C=O)c2ccccc2n1Cc1cccc(F)c1`, the inhibition was -20.1% (inactive).
For `CCc1ccc(CN2CCN(Cc3ccc(SC)cc3)CC2)cc1`, the inhibition was -14.5% (inactive).
In the case of `CCCCn1c(NC(=O)c2ccc(Br)o2)c(C(=O)OCC)c2nc3ccccc3nc21`, the inhibition was 22.2% (inactive).
`Cc1ccc2c(c1)=C/C(=C\c1c(O)[nH]c(=O)[nH]c1=O)C(=O)N=2` was tested, and the inhibition was 65% (active).
With `CN(C)c1ccc([P+](=O)c2ccc(N(C)C)cc2)cc1` the inhibition was 10.8% (inactive).
With `CCCCn1c(N)c(C(=O)NCCN2CCOCC2)c2nc3ccccc3nc21` the inhibition was 17.1% (inactive).
With `CC1CC(OP(O)(=S)c2ccc(N(C)C)cc2NC(=O)c2cccs2)CC(C)(C)C1` (centres undefined) the inhibition was 59.7% (active).
`O=C(O)CCn1cc(C=C2C(=O)NC(=O)NC2=O)c(-c2ccc(Br)cc2)n1` was tested, and the inhibition was 5.8% (inactive).
`CCn1nc(/C=C/c2ccccc2)nc2c(=O)n(C)c(=O)nc1-2` was tested, and the inhibition was 39.7% (inactive).
With `CC(=O)N(C1=NCCCS1)c1ccccc1Cl` the inhibition was -4.6% (inactive).
For `CCC(C)NC(=O)c1c(N)n(CCCOC)c2nc3ccccc3nc12` (centres undefined), the inhibition was 56% (active).
For `O=P(c1ccccc1)(c1nc2ccccc2s1)N1CCOCC1` (centres undefined), the inhibition was -5.8% (inactive).
With `O=c1[nH]c(=S)n(C2CC2)c(O)c1/C=N/Nc1ccccc1` the inhibition was -61.8% (inactive).
For `CCCCn1c(NC(=O)c2ccco2)c(C(=O)OCC)c2nc3ccccc3nc21`, the inhibition was 55.8% (active).
In the case of `O=C1c2ccccc2C(=O)N1Cc1nc2ccccc2c(=O)n1-c1ccccn1`, the inhibition was -3% (inactive).
`Cc1cc(C=C2C(=O)N(C)C(=S)N(C)C2=O)c(C)n1C1CCCC1` was tested, and the inhibition was 6% (inactive).
For `Oc1ccccc1/C=N/NP(=S)(c1ccccc1)c1ccccc1`, the inhibition was 6.9% (inactive).
`CC12CCC(=O)C=C1CCC1C2CCC2(C)C(O)CCC12` (centres undefined) was tested, and the inhibition was -6.1% (inactive).
`Oc1ccc(/C=N/NP(=S)(c2ccccc2)c2ccccc2)cc1` was tested, and the inhibition was 14.9% (inactive).
In the case of `CN1CCN(c2c(N)c(=O)oc3ccccc23)CC1`, the inhibition was 0.6% (inactive).
With `CCOCCCNC(=O)CN1C2CCC1CC(O)(c1ccc(OC)cc1)C2` (centres undefined) the inhibition was 15% (inactive).
In the case of `COc1cccc(N2CCN(Cc3cccc(Cl)c3)CC2)c1`, the inhibition was 9.6% (inactive).
In the case of `COCCNP(=O)(c1ccccc1)c1nc2ccccc2s1` (centres undefined), the inhibition was 1.6% (inactive).
`Oc1ccc(/C=N/NP(=S)(c2ccccc2)c2ccccc2)c(O)c1O` was tested, and the inhibition was 62.4% (active).
For `COC(=O)N(c1ccccc1)P1(=S)OCCO1`, the inhibition was 24.3% (inactive).
For `O=C1C2CCN(CC2)C1Cc1ccccc1O` (centres undefined), the inhibition was -6.7% (inactive).
`Cc1cc(=O)[nH]c(SCc2nc3ccccc3c(=O)n2-c2ccccc2C)n1` was tested, and the inhibition was 0.9% (inactive).
For `COCCOC(=O)c1c(N)n(Cc2ccccc2)c2nc3ccccc3nc12`, the inhibition was 14.3% (inactive).
`CC12CCC3C(CCC4C/C(=N/O)CCC43C)C1CCC2O` (centres undefined) was tested, and the inhibition was 2.7% (inactive).
In the case of `c1ccc(CCn2nnnc2CN2CCC(n3nnc4ccccc43)CC2)cc1`, the inhibition was -11.1% (inactive).
With `COc1cccc(NP(=O)(Oc2ccc(Cl)cc2)Oc2ccc(Cl)cc2)c1` the inhibition was 18.7% (inactive).
`CC(=O)Nc1ccccc1OC(=O)N(C)C` was tested, and the inhibition was 7.3% (inactive).
`O=C(O)CCn1cc(C=C2C(=O)NC(=S)NC2=O)c(-c2cc3ccccc3oc2=O)n1` was tested, and the inhibition was -33.9% (inactive).
In the case of `Oc1ccc(CC2CC3CCN2CC3)cc1O` (centres undefined), the inhibition was 52.7% (active).
For `C=C1N2CCC(CC2)C1(O)c1ccc(C)c(C)c1` (centres undefined), the inhibition was -10.2% (inactive).
With `CN(C)c1cccc2c(C#N)ccc(N(C)C)c12` the inhibition was 82% (active).
In the case of `CCc1ccc(N2C(=O)NC(=O)C(CCc3ccncc3)(CCc3ccncc3)C2=O)cc1`, the inhibition was 4.9% (inactive).
In the case of `COCCCn1c(N)c(C(=O)NCCC(C)C)c2nc3ccccc3nc21`, the inhibition was 37.9% (inactive).
`COc1ccc(CC2c3cc(OC)c(OC)cc3CCN2C)cc1O` (centres undefined) was tested, and the inhibition was -2.1% (inactive).
`CCCCn1c(N)c(C(=O)NCc2cccs2)c2nc3ccccc3nc21` was tested, and the inhibition was 59.9% (active).
In the case of `COc1cccc(N2C(=O)NC(=O)C3(Cc4cc(C)ccc4N(C)C3)C2=O)c1` (centres undefined), the inhibition was -37% (inactive).
In the case of `O=c1c(/C=N/N2CCOCC2)c(O)n(-c2ccccc2)c(=S)n1-c1ccccc1`, the inhibition was 4.6% (inactive).
With `O=C(N/N=C/c1c(O)n(C2CC2)c(=S)[nH]c1=O)c1ccccc1O` the inhibition was 60.8% (active).
In the case of `CCCCCCOc1ccc(CN2CCN(CCO)CC2)cc1`, the inhibition was -11.3% (inactive).
For `CN1CCc2nc(N)c(C#N)c(-c3ccccc3)c2C1`, the inhibition was 2.3% (inactive).
For `CCOC(=O)C1(CCc2ccccc2)CCN(Cc2cccc3cnccc23)CC1`, the inhibition was 24.8% (inactive).
In the case of `COC(=O)c1ccccc1N=Cc1c(O)[nH]c(=S)[nH]c1=O`, the inhibition was -42.9% (inactive).
In the case of `COc1ccc2[nH]c(C)c(CCN3CCC(=O)C(C)C3C)c2c1` (centres undefined), the inhibition was 13.4% (inactive).
`CCCCNC(=O)c1c(N)n(CCCOC)c2nc3ccccc3nc12` was tested, and the inhibition was 41.1% (inactive).
With `Cc1ccc2c(c1)=C/C(=C\c1c(O)[nH]c(=S)[nH]c1=O)C(=O)N=2` the inhibition was 21.3% (inactive).
In the case of `Cc1cccc2c1=NC(=O)/C(=C/c1c(O)[nH]c(=O)[nH]c1=O)C=2`, the inhibition was -7.2% (inactive).
With `Cc1cc(C=C2C(=O)N(C)C(=S)N(C)C2=O)c(C)n1C1CCCCC1` the inhibition was -12.8% (inactive).
For `COc1ccc(C2=NCC(=O)N(CC(=O)NCc3ccco3)c3sc4c(c32)CCCC4)cc1`, the inhibition was 4.5% (inactive).
In the case of `CCCCCn1c(N)c(C(=O)NCCN2CCOCC2)c2nc3ccccc3nc21`, the inhibition was 25.4% (inactive).
`Cc1nc2c(=O)n(C)c(=O)nc-2n(C)n1` was tested, and the inhibition was 73.6% (active).
`O=C(Cc1ccccc1)OCCNC(=O)c1cccnc1` was tested, and the inhibition was -4% (inactive).
With `CCOC(=O)C1C(=O)N(C)C2(C)CC1c1cc(OC)ccc1O2` (centres undefined) the inhibition was -7% (inactive).
In the case of `CCn1c(=O)n(CC)c2cc([N+](=O)[O-])c(N3CCNCC3)cc21`, the inhibition was 0.8% (inactive).
`N#CCCn1cc(C=C2C(=O)NC(=O)NC2=O)c(-c2ccccc2)n1` was tested, and the inhibition was -7.4% (inactive).
With `COC(=O)N(c1ccc(OC)cc1)P1(=S)OCCC(C)O1` (centres undefined) the inhibition was 62.3% (active).
`O=c1c2ccccc2nc(-c2cccs2)n1-c1ccccc1` was tested, and the inhibition was -8.6% (inactive).
In the case of `Cn1c(O)c(C=NC2CCCCCC2)c(=O)[nH]c1=S`, the inhibition was 6.6% (inactive).
With `CC(C)CCn1c(N)c(C(=O)NCc2cccs2)c2nc3ccccc3nc21` the inhibition was 24.5% (inactive).
In the case of `CC1=CC(=O)NP(=O)(Oc2ccc3ccccc3c2)N1` (centres undefined), the inhibition was 78.5% (active).
For `O=C(O)CCn1cc(C=C2C(=O)NC(=O)NC2=O)c(-c2cc3ccccc3oc2=O)n1`, the inhibition was -3.7% (inactive).
`O=C1NC(=O)C(CCc2ccncc2)(CCc2ccncc2)C(=O)N1CCc1ccc(F)cc1` was tested, and the inhibition was -4.4% (inactive).
In the case of `Cn1c(O)c(C(=O)c2ccccc2)c(=O)n(C)c1=O`, the inhibition was -12.2% (inactive).
`COc1ccc(N/N=C/c2c(O)n(-c3cccc(C)c3)c(=O)[nH]c2=O)cc1` was tested, and the inhibition was -72.8% (inactive).
With `CCCCCn1c(N)c(C(=O)NCc2cccs2)c2nc3ccccc3nc21` the inhibition was 51.9% (active).
`CCN1C(=O)C(=Cc2cc(C)n(C3CC3)c2C)C(=O)N(CC)C1=S` was tested, and the inhibition was 63.8% (active).
`CN(C)CCCN=Cc1c(O)n(CCc2ccccc2)c(=O)[nH]c1=O` was tested, and the inhibition was -1.1% (inactive).
In the case of `CCc1c(C)nc(N)nc1N1N=C1SCC(N)=O`, the inhibition was -3% (inactive).
For `CC1C(c2cccs2)=[N+]([O-])C(C)(C(=O)c2cccs2)N1O` (centres undefined), the inhibition was -1.9% (inactive).
In the case of `Cc1ccsc1C(=O)C1CCCN(Cc2cnn(C)c2)C1` (centres undefined), the inhibition was 9.3% (inactive).
With `CN(C)C(=O)Oc1c(Cl)cc(Cl)c2cccnc12` the inhibition was 8.2% (inactive).
For `CCCCc1nc(N2CCNCC2)c(C#N)c2c1CSC(C)(C)C2`, the inhibition was 3.9% (inactive).
For `O=C1CC(=O)N(c2cccc(Cl)c2)C(=O)N1`, the inhibition was 0.2% (inactive).
For `CCOP(=O)(C#CC(C)(C)C)C(C)(O)c1ccccc1` (centres undefined), the inhibition was 3.1% (inactive).
For `Cc1ccc(NP(=O)(c2ccccc2)c2nc3ccccc3s2)cc1` (centres undefined), the inhibition was 80.5% (active).
With `COc1ccc(P2(=O)Nc3ccccc3N2)cc1` the inhibition was 16.8% (inactive).
In the case of `CCOC(=O)c1c(N)n(CCCOC(=O)c2ccco2)c2nc3ccccc3nc12`, the inhibition was 6% (inactive).
For `O=C(C1CCCO1)N1CCC2(CC1)OCCO2` (centres undefined), the inhibition was 5.3% (inactive).
For `Cc1ccccc1N1C(=O)NC(=O)/C(=C\c2ccc3c(c2)CCCN3Cc2ccccc2)C1=O`, the inhibition was -9% (inactive).
With `O=C(O)CCn1cc(C=C2C(=O)NC(=S)NC2=O)c(-c2cccc(Cl)c2)n1` the inhibition was 64.1% (active).
`C[C@]12CC[C@@H]3c4ccc(O)c(O)c4CC[C@H]3[C@@H]1CC[C@@H]2O` was tested, and the inhibition was 75.9% (active).
`CC(C)(C)c1ccc(S(=O)(=O)N2CC3CC(C2)c2cccc(=O)n2C3)cc1` (centres undefined) was tested, and the inhibition was -3.5% (inactive).
For `Cc1nc2cc(C(F)(F)F)ccc2n1C1CCN(Cc2nnnn2Cc2cccs2)CC1`, the inhibition was 9.2% (inactive).
With `O=C(O)CCn1cc(C=C2C(=O)NC(=S)NC2=O)c(-c2ccccc2)n1` the inhibition was 55.5% (active).
With `CCOC(=O)N(c1ccccc1)P1(=S)OCC(C)O1` (centres undefined) the inhibition was -1.5% (inactive).
In the case of `CCCCCCn1c(N)c(C(=O)NCCN2CCOCC2)c2nc3ccccc3nc21`, the inhibition was 28.6% (inactive).

Reference: PubChem BioAssay AID1209 (Sanford-Burnham Center for Chemical Genomics, 2008)
